# Data as given in PubChem BioAssay (NCI).
# About 79,000 compounds went through this panel and 15% of them were active in at least one assay; those are over-represented in the sample as a whole. Values without a mark were called inactive. The source made the active and inactive calls. No stated cut-off is given here; in the data, active means growth inhibition above about 70%; inactive means the rest.
# Columns and labels:
# [1] = NCI Yeast Anticancer Drug Screen. Data for the rad50 strain (AID 155);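 further: 0% = growth of vehicle-only cultures of the same strain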; details: S. cerevisiae rad50 strain growth inhibition, stronger effect = higher value
# Procedure, shortened: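 Yeast carrying a defined DNA repair defect were exposed to test compounds, and growth was compared with vehicle-treated controls to give percent inhibition.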
# [2] = NCI Yeast Anticancer Drug Screen. Data for the mec2-1 strain (AID 157); details: S. cerevisiae mec2-1 strain, stronger effect = higher value
# Procedure, shortened: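 Readout is yeast growth inhibition, normalised to vehicle-treated controls, in the mec2-1 strain exposed to compound.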
# [3] = NCI Yeast Anticancer Drug Screen. Data for the sgs1 mgt1 strain (AID 161);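 further: 0% = growth of cultures given vehicle only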; details: S. cerevisiae sgs1 mgt1 strain, stronger effect = higher value
# Procedure, shortened: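 Growth of a repair-deficient yeast mutant was monitored after compound treatment and expressed as inhibition relative to vehicle-treated cultures.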
# [4] = NCI Yeast Anticancer Drug Screen. Data for the cln2 rad14 strain (AID 165);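 further: 0% = growth equal to vehicle treated cultures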; details: S. cerevisiae cln2 rad14 strain, stronger effect = higher value
# Procedure, shortened: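 Relative to vehicle controls, growth inhibition of compound-treated cln2 rad14 yeast was recorded.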
# [5] = NCI Yeast Anticancer Drug Screen. Data for the bub3 strain (AID 167); details: S. cerevisiae bub3 mutant strain, stronger effect = higher value
# Procedure, shortened: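 Compounds were applied to a genetically altered yeast strain carrying a cell-cycle control defect. Growth inhibition was scored against vehicle-treated controls.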
# [6] = NCI Yeast Anticancer Drug Screen. Data for the mlh1 rad18 strain (AID 175); details: S. cerevisiae mlh1 rad18 strain growth inhibition, stronger effect = higher value
# Procedure, shortened: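 Test agents were incubated with a yeast strain of defined genotype (DNA damage repair defect). Inhibition of growth was derived by comparison with vehicle-exposed cultures.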
# [7] = at 5.0 µM (retest, dose inferred, filed as 0.5)
# [8] = at 50.0 µM (retest, dose inferred, filed as 5.0)
SMILES,"growth inhibition [1, 7]","growth inhibition [1, 8]",growth inhibition ([1]; at 50.0 µM),"growth inhibition [2, 7]","growth inhibition [2, 8]",growth inhibition ([2]; at 50.0 µM),"growth inhibition [3, 7]","growth inhibition [3, 8]",growth inhibition ([3]; at 50.0 µM),"growth inhibition [4, 7]","growth inhibition [4, 8]",growth inhibition ([4]; at 50.0 µM),"growth inhibition [5, 7]","growth inhibition [5, 8]",growth inhibition ([5]; at 50.0 µM),"growth inhibition [6, 7]","growth inhibition [6, 8]",growth inhibition ([6]; at 50.0 µM)
CC(C)[O-].CC(C)[O-].[O-]c1cccc2cccnc12.[O-]c1cccc2cccnc12.[Ti+4],6%,6%,55.5%,11%,11%,70.8% (active),4%,4%,37.6%,6%,6%,51.8%,-3%,-3%,64.8%,-24%,-24%,58.9%
Cc1ccc2c(c1)SP(=S)(c1ccccc1)N2 (centres undefined),6%,99% (active),99.2% (active),4%,99% (active),99.5% (active),8%,97% (active),99.3% (active),15%,97% (active),54.4%,0%,99% (active),98.8% (active),3%,99% (active),98% (active)
CCCCCCCCCCCCC(=O)[O][Hg][c]1ccccc1,99% (active),99% (active),99.2% (active),100% (active),100% (active),99.5% (active),100% (active),100% (active),99.5% (active),99% (active),99% (active),99.3% (active),99% (active),99% (active),100% (active),99% (active),99% (active),99.5% (active)
CCC[CH2][Sn]1([CH2]CCC)[O]C(=O)c2cccc(C)c2[O]1,86% (active),96% (active),96.7% (active),89% (active),98% (active),97.7% (active),88% (active),94% (active),96.3% (active),86% (active),97% (active),93.3% (active),88% (active),97% (active),95.9% (active),87% (active),95% (active),98.2% (active)
S=C(S)N1CCOCC1,62%,94% (active),-11.9%,50%,84% (active),28.1%,37%,82% (active),42.7%,-2%,75% (active),-23.9%,45%,86% (active),98.3% (active),60%,88% (active),19.5%
Nc1ccc(Cc2ccc(N)c(Cl)c2)cc1Cl,-6%,90% (active),78% (active),-8%,78% (active),95.1% (active),-1%,92% (active),95.2% (active),-10%,91% (active),75.8% (active),0%,93% (active),96.8% (active),-3%,97% (active),97.2% (active)
ClC1=NSSC1(Cl)Cl,16%,96% (active),90.4% (active),16%,99% (active),92.5% (active),18%,99% (active),91.2% (active),20%,78% (active),87.7% (active),21%,99% (active),90.3% (active),17%,90% (active),92.2% (active)
COc1c(NC(=O)CC(C)=O)[c]([Hg][O]C(C)=O)c(OC)c(Cl)[c]1[Hg][O]C(C)=O,29%,95% (active),91.8% (active),32%,96% (active),93.8% (active),81% (active),97% (active),93.5% (active),29%,96% (active),88.8% (active),62%,97% (active),93.3% (active),38%,95% (active),87.8% (active)
Clc1c(Cl)c(Cl)c([S][Pb]([c]2ccccc2)([c]2ccccc2)[c]2ccccc2)c(Cl)c1Cl,91% (active),85% (active),98.5% (active),96% (active),92% (active),98.4% (active),94% (active),42%,98.8% (active),84% (active),89% (active),97.7% (active),92% (active),96% (active),98.5% (active),92% (active),92% (active),98.3% (active)
C[CH2][Sn]1([CH2]C)[c]2ccccc2Oc2cccc[c]21,99% (active),98% (active),99% (active),99% (active),99% (active),99.4% (active),99% (active),99% (active),99.3% (active),97% (active),98% (active),98.8% (active),99% (active),99% (active),99.2% (active),99% (active),99% (active),99% (active)
CC(=O)C1C2c3ccccc3C(c3ccccc32)C1C (centres undefined),3%,55%,77.6% (active),-7%,52%,10.4%,-2%,62%,65%,-85%,63%,30.5%,-9%,71% (active),45.1%,-1%,53%,69.5%
O=S(=O)([O-])[O-].[Fe+2].c1ccc(/C(=N\Nc2ccccn2)c2ccccn2)cc1,3%,33%,12.9%,-2%,39%,82.2% (active),-4%,22%,16.1%,-3%,-8%,13.5%,1%,1%,1.75%,-3%,7%,25.8%
COc1ccc2c(c1O)-c1cccc3c1[C@@H](C2)N(CCCl)CC3,30%,90% (active),67.6%,15%,99% (active),70.8% (active),28%,95% (active),57.6%,13%,66%,35.4%,19%,98% (active),44.4%,52%,98% (active),86.6% (active)
CC1=CC2OC3CC4OC(=O)/C=C/C=C/C(C(C)O)OCC(O)C(C)CC(=O)OCC2(CC1O)C4(C)C31CO1 (centres undefined),39%,96% (active),90.4% (active),40%,99% (active),91.9% (active),48%,94% (active),92.2% (active),34%,94% (active),90.3% (active),25%,95% (active),91% (active),42%,98% (active),89.2% (active)
CCC1(O)C(=O)OCc2c1cc1n(c2=O)Cc2cc3cc([N+](=O)[O-])ccc3nc2-1 (centres undefined),76% (active),95% (active),77.9% (active),10%,46%,43.4%,21%,33%,24.9%,14%,8%,-2.9%,13%,10%,-21.3%,10%,32%,59.5%
COc1ccc(OC)c(C=O)c1,1%,5%,24.9%,0%,7%,-12.2%,-2%,12%,-11.7%,2%,4%,-38.2%,2%,7%,-35%,-1%,14%,-8%
COc1cc(OC)c(OC)cc1/C=C/[N+](=O)[O-],35%,64%,85.9% (active),24%,85% (active),90.9% (active),46%,85% (active),90.8% (active),9%,39%,77.8% (active),12%,67%,94.8% (active),71% (active),91% (active),92% (active)
CCC[CH2][Sn]([N]=C=S)([N]=C=S)[N]=C=S.O=P(c1ccccc1)(c1ccccc1)c1ccccc1.O=P(c1ccccc1)(c1ccccc1)c1ccccc1,-5%,27%,50.3%,-4%,15%,61.2%,-4%,46%,83.2% (active),-2%,10%,23.1%,-4%,33%,46.2%,-4%,44%,75.3% (active)
